# Test results reported in PubChem BioAssay.
# Activity calls are given as the source filed them.
# Columns and labels:
# [1] = tested on: PRMT1 (protein arginine N-methyltransferase 1); assay: PRMT1 binders on small-molecule microarrays, primary screen, biochemical, small-molecule microarray, 635 nm fluorescence (AID 1088); settings: small-molecule microarray binding, higher = more signal;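 also: binding of Prmt1 protein to compounds spotted on small-molecule microarray slides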
# [2] = yeast growth modulation, basal conditions, primary screen, YJM789 clinical isolate, OD600, 24 h (AID 1089);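 also: growth of clinical yeast isolate S. cerevisiae YJM 789 seeded 1000 cells per well; test concentration not given here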; settings: S. cerevisiae YJM789 growth, higher = more signal, called active from +8 up or from −8 down
# [3] = fission yeast growth modulation, primary screen, strain 972, OD600, 24 h, no modulator (AID 1090);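 also: basal condition with compound alone and no growth modifier present; test concentration not given here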; settings: S. pombe 972 growth, higher = more signal, called active from +8 up or from −8 down
# [4] = S. cerevisiae growth modulation with rapamycin, primary screen, strain BY4716, OD600, 96 h (AID 1091); settings: higher = more signal, called active from +8 up or from −8 down; also: test concentration not given here
# [5] = target: Torsin-1A-interacting protein 2 (Homo sapiens) (UniProt Q8NFQ8); assay: LULL1 binders on small-molecule microarray, primary screen, cell lysate, human LULL1 lysate, 635/667 nm fluorescence (AID 1092); settings: hLULL1 lysate binding, 635 nm fluorescence, higher = more signal;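 also: probe is lysate of COS7 cells overexpressing human LULL1; score merges per-feature 667 nm fluorescence with signal-to-noise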
# [6] = E. coli growth modulation, two-sided OD650, primary screen, E. coli filamentation project, strain DRC41, 24 h (AID 1093); settings: OD650, 24 h, higher = more signal, called active from +8 up or from −8 down;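 also: MC1000 strain lacking acrAB efflux and sulA so SOS filamentation is blocked; test concentration not given here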
# [7] = small-molecule microarray binders of probe aLefty2, primary screen, biochemical, biotinylated probe, 635/667 nm fluorescence (AID 1094); settings: higher = more signal;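 also: score merges spot fluorescence near 667 nm with spot signal-to-noise ratio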
# [8] = tested on: Noggin (protein binding on small-molecule microarray); assay: Noggin binders on small-molecule microarray, primary screen, biochemical, 635/667 nm fluorescence (AID 1095); settings: 635 nm fluorescence, higher = more signal;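 also: score merges 667 nm feature fluorescence with signal to noise over triplicate slides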
# [9] = target: Neurogenic locus notch homolog protein 3 (Homo sapiens) (UniProt Q9UM47); assay: NOTCH3 binders on small-molecule microarray, primary screen, biochemical, 635/667 nm fluorescence (AID 1096); settings: NOTCH3 binding, 635 nm fluorescence, higher = more signal
# [10] = small-molecule microarray binders of probe aEGFR, primary screen, biochemical, biotinylated probe, 635/667 nm fluorescence (AID 1097); settings: higher = more signal;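 also: probe is a biotinylated anti-EGFR antibody binding compounds printed on slides; score combines fluorescence near 667 nm and signal to noise of each spot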
# Sequence of Neurogenic locus notch homolog protein 3 (Homo sapiens) (Q9UM47 whole entry, looked up): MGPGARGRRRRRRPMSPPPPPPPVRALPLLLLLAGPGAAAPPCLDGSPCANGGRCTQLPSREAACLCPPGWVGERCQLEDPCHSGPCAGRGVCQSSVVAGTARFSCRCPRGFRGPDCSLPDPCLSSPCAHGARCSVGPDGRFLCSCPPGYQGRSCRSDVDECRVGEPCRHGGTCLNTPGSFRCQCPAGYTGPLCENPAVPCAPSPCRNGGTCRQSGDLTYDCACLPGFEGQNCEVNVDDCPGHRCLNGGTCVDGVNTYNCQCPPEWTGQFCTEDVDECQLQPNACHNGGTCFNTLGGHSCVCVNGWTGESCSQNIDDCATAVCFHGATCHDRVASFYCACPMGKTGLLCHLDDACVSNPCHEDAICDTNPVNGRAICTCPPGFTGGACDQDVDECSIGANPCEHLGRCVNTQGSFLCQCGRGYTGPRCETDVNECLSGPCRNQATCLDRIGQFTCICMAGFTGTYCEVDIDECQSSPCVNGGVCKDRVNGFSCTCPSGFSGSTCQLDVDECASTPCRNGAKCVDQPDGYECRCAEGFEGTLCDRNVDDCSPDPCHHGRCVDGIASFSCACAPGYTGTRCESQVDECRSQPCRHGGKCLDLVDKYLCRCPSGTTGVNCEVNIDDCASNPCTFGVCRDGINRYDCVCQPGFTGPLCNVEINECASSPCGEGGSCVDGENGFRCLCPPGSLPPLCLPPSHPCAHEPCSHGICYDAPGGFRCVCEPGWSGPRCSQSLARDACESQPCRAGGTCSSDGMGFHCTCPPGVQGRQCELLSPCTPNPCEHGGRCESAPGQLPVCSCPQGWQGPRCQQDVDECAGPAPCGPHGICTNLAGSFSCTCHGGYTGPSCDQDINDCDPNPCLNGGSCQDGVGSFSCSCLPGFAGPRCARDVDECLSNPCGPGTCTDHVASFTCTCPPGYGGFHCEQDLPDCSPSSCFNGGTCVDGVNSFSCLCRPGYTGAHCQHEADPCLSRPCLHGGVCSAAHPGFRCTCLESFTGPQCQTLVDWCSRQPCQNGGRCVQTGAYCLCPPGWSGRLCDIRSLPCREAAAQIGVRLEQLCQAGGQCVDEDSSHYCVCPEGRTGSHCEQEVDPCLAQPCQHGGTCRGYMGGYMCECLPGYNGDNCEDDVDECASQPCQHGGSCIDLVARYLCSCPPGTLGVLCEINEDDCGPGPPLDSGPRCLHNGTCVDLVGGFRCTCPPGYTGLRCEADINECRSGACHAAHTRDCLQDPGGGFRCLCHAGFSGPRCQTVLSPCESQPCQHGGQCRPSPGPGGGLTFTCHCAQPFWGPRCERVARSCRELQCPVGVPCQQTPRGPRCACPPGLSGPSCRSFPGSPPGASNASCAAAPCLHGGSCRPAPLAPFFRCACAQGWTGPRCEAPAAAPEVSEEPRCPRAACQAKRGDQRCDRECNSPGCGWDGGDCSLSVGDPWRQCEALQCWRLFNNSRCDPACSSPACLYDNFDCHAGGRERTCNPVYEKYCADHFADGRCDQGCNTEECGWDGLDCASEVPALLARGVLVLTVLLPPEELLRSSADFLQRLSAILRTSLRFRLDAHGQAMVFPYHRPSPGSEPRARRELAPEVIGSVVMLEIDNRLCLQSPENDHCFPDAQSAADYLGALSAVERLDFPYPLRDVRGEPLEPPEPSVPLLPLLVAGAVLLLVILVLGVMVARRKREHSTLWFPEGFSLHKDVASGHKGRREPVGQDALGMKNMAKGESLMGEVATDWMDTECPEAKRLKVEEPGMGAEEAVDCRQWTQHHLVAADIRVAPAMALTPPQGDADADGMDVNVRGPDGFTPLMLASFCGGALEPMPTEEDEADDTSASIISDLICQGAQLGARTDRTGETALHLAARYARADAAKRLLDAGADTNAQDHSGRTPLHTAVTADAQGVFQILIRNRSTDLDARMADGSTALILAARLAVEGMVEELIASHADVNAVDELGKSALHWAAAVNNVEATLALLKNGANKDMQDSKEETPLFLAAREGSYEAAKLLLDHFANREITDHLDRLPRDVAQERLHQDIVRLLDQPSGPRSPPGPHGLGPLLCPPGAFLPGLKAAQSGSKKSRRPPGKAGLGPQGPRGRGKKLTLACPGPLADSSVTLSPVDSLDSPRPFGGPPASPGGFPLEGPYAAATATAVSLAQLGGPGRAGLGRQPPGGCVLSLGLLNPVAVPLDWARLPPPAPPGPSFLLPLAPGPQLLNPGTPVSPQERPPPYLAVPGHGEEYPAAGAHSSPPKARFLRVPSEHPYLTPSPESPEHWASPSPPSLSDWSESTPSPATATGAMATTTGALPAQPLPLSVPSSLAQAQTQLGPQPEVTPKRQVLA
# Sequence of Torsin-1A-interacting protein 2 (Homo sapiens) (Q8NFQ8 whole entry, looked up): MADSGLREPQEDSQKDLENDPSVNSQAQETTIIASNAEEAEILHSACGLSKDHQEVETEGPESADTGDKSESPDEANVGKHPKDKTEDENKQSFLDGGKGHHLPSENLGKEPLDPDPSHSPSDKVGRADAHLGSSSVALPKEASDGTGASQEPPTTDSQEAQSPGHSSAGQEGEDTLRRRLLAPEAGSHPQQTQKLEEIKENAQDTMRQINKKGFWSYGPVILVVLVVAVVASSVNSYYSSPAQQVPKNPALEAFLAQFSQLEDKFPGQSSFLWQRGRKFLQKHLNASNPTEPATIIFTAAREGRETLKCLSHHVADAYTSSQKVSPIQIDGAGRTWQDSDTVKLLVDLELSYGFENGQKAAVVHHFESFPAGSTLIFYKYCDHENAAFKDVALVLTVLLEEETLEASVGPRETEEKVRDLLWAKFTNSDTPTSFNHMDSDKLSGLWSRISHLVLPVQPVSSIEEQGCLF
SMILES,composite z-score [1],z-score [2],z-score [3],z-score [4],composite z-score [5],z-score [6],composite z-score [7],composite z-score [8],composite z-score [9],composite z-score [10]
CCCC[C@@H]1C[C@H]1[C@@H](NC(=O)c1ccccc1)c1ccc(C(=O)OC)cc1,-0.406,-1.24 (inactive),-11.2 (active),-2.61 (inactive),0.0062,-1.13 (inactive),0.285,0.894,-0.544,-0.224
O=C(CS)NCCCCCCNC(=O)[C@@H]1C[C@@H]2C(=O)NCC(=O)N2[C@@H]1c1cccc(OCCO)c1,1.01,0.309 (inactive),0.156 (inactive),0.616 (inactive),3.09,0.456 (inactive),-0.327,-0.07,0.188,-0.0662
Cc1ccc(S[C@]2(C(=O)NC3CC3)CC(=O)N(Cc3ccccc3)[C@@H]2c2ccc(CO)cc2I)cc1,1.23,0.0136 (inactive),-3.59 (inactive),0.0377 (inactive),2.35,0.45 (inactive),-0.012,-0.809,-0.738,-0.286
COC(=O)[C@H](Cc1ccccc1)N1CC2=C[C@@H](C3CC3)n3c(=O)n(C)c(=O)n3[C@H]2[C@@H]1[C@@H](O)Cc1ccccc1,1.06,-0.973 (inactive),-1.15 (inactive),0.0538 (inactive),2.88,-0.89 (inactive),-0.136,1.15,1.02,0.142
COC(=O)[C@@]1(Cc2ccc(F)cc2)[C@H]2c3cc(C(=O)N(C)C)n(Cc4ccc(Cl)c(C(F)(F)F)c4)c3C[C@H]2CN1C(=O)c1ccccc1,1.31,0.44 (inactive),1.29 (inactive),1.69 (inactive),3.62,-0.824 (inactive),0.395,-0.602,1.02,0.231
COC(=O)C(CC#Cc1ccc2c(c1)[C@]1(C(=O)N2)[C@H](C(=O)Nc2nc3ccccc3s2)[C@H]2C(=O)O[C@H](c3ccccc3)[C@H](c3ccccc3)N2[C@@H]1c1ccccc1OCCO)C(=O)OC,1.55,1.35 (inactive),1.12 (inactive),1.39 (inactive),2.69,-0.404 (inactive),0.0293,0.485,1.08,-0.0244
O=C1O[C@H](c2ccccc2)[C@H](c2ccccc2)N2[C@H]1[C@@H](C(=O)N1CCCCCCC1)[C@]1(C(=O)Nc3ccc(C#CC4=CCCCC4)cc31)[C@H]2c1ccc(OCCO)cc1,1.53,0.42 (inactive),-2.08 (inactive),2.79 (inactive),3.7,2.64 (inactive),1.72,1.72,1.02,1.07
COC(=O)[C@@]1(Cc2ccc(OC)cc2)[C@H]2c3cc(C(=O)N4CCCC4)n(Cc4ccc(C)c(F)c4F)c3C[C@H]2CN1C(=O)c1ccccc1,0.998,0.57 (inactive),1.48 (inactive),1.57 (inactive),3.52,0.107 (inactive),0.505,0.214,1.04,0.178
COCCCNC(=O)[C@]1(CCC(=O)OC(C)(C)C)N=C(c2ccc(OCCCO)cc2)O[C@@H]1c1ccccc1CN=[N+]=[N-],1.54,0.15 (inactive),0.556 (inactive),-0.78 (inactive),2.92,-0.613 (inactive),0.0894,0.33,0.89,-0.0315
COC(=O)[C@@]1(Cc2ccc(OC)cc2)[C@@H]2C(=CC(=O)[C@H]2CC(=O)C(=O)N2CCCC2)CN1C(=O)c1ccccc1,-1.55,0.201 (inactive),0.097 (inactive),0.176 (inactive),2.99,0.355 (inactive),0.336,0.0255,0.735,0.386
Cc1ccc(S[C@]2(C(=O)NCCCN(C)C)CC(=O)N(Cc3cc(C(F)(F)F)cc(C(F)(F)F)c3)[C@@H]2c2ccc(CO)cc2I)cc1,-0.371,-1.17 (inactive),-3.06 (inactive),1.03 (inactive),1.77,0.888 (inactive),0.269,-1.64,-0.937,-0.0246
N#Cc1ccc(NN2C(C(O)C(c3ccccc3)c3ccccc3)C=CC3C(=O)N(c4ccccc4)C(=O)C32)cc1 (stereo not given),1.07,0.43 (inactive),1.25 (inactive),5.53 (inactive),3.58,-0.0873 (inactive),0.167,0.297,1.01,0.0981
COCCCNC(=O)[C@@H]1c2ccccc2C(=O)N(Cc2ccccc2Cl)[C@H]1c1ccc(CO)cc1,1.53,-0.103 (inactive),-0.329 (inactive),-0.59 (inactive),2.26,2.55 (inactive),-0.101,0.522,0.388,-0.13
C=CC1(C(=O)OC)CC=C(C(=O)OC)CC1 (stereo not given),0.911,-1.64 (inactive),0.358 (inactive),-0.624 (inactive),0.531,-0.487 (inactive),-0.0449,0.533,0.57,0.0413
CC(C)NC(=O)[C@@]1(C)c2ccccc2C(=O)N(Cc2cc(C(F)(F)F)cc(C(F)(F)F)c2)[C@H]1c1ccc(CO)cc1,1.4,0.49 (inactive),0.155 (inactive),-0.0902 (inactive),3,-0.0192 (inactive),-0.239,-0.729,-0.301,-0.295
C=C(C(=O)CC[C@@H](OC(=O)c1cccnc1)c1ccccc1OCCO)C(C)C,1.44,-0.73 (inactive),-0.177 (inactive),0.404 (inactive),-0.263,0.144 (inactive),-0.0666,0.535,0.272,-0.0703
C=CCOC(=O)[C@@H]1[C@H]2C(=O)O[C@H](c3ccccc3)[C@H](c3ccccc3)N2[C@H](c2ccc(OCCOC(=O)[C@@H]3C[C@@H]4C(=O)NCC(=O)N4[C@@H]3c3ccc(O)cc3)cc2)[C@@]12C(=O)Nc1ccc(I)cc12,1.55,0.218 (inactive),0.985 (inactive),2.85 (inactive),2.54,0.5 (inactive),-0.171,1.58,0.859,-0.154
C=C(CCCC)/C(=C/C[C@H](OC(=O)c1ccncc1)c1ccccc1OCCO)c1cnc2ccccc2c1,1.55,-1.73 (inactive),-1.14 (inactive),3.47 (inactive),1.34,-0.0552 (inactive),-0.217,1.27,1.13,-0.111
COc1ccc(-c2cc3c(c(-c4ccc(Oc5ccccc5)cc4)n2)[Si](C(C)C)(C(C)C)OC3)cn1,0.483,1.32 (inactive),0.955 (inactive),1.88 (inactive),-0.166,-0.984 (inactive),-0.119,0.503,0.342,-0.26
CC1CC/C=C\[C@H]2OC34C=CCN(C(C)(C)C)C(=O)[C@H]3N(CCO)C(=O)[C@@H]4C2C(=O)O1 (stereo not given in full),1.06,-1.33 (inactive),-0.905 (inactive),-0.471 (inactive),2.92,1.45 (inactive),-0.0589,0.112,-0.916,-0.312
C=CCOC(=O)[C@@H]1[C@H]2C(=O)O[C@H](c3ccccc3)[C@H](c3ccccc3)N2[C@H](c2ccc(OCCOC(=O)[C@H]3C[C@H]4C(=O)N5CCC[C@H]5C(=O)N4[C@H]3c3ccc(O)cc3)cc2)[C@@]12C(=O)Nc1ccc(I)cc12,1.54,0.825 (inactive),0.267 (inactive),3.14 (inactive),1.95,0.553 (inactive),-0.203,1.46,1.07,-0.119
O=C1[C@@]23C=C(Br)[C@H](C[C@@H]2CCOC3)[C@@]12CO2,-0.414,0.24 (inactive),-2.31 (inactive),-0.582 (inactive),0.102,-0.0015 (inactive),-0.217,0.721,0.372,0.0372
COc1ccc(C(=O)Nc2ccc(CN3C(=O)[C@]4(O[C@H](CCO)[C@@H]([Si](C)(C)c5ccc(OC)cc5)[C@@H]4C)c4ccccc43)cc2)cc1,1.47,-0.0534 (inactive),-12.2 (active),1.62 (inactive),2.17,-0.324 (inactive),0.0412,0.827,1.13,-0.183
Cc1nc2cc(Br)ccc2c(=O)o1,0.648,-0.764 (inactive),0.597 (inactive),-1.07 (inactive),1.27,-1.07 (inactive),-0.082,0.198,1.04,0.104
C=CC[C@@]1(C(=O)NCCN2CCOCC2)N=C(c2ccc(OCCCO)cc2)O[C@@H]1c1ccccc1N=[N+]=[N-],0.513,0.658 (inactive),-0.211 (inactive),0.408 (inactive),2.03,-0.0403 (inactive),0.293,0.26,-0.483,0.38
COCCCNC(=O)[C@@]1(C)c2ccccc2C(=O)N(C(C)C)[C@H]1c1ccc(CO)cc1,1.53,0.564 (inactive),-0.162 (inactive),0.642 (inactive),1.6,-0.636 (inactive),-0.136,0.571,0.473,0.0004
CCCC[C@@H]1C[C@H]1[C@@H](NC(=O)c1cccs1)c1ccc(-c2ccccc2)cc1,0.464,0.227 (inactive),-3.7 (inactive),-1.24 (inactive),1.09,-0.692 (inactive),-0.121,0.692,0.428,-0.0688
COC(=O)[C@@]1(Cc2ccccc2)N=C(c2ccc(OCCCO)cc2)O[C@H]1c1ccccc1,1.31,-0.774 (inactive),-1.99 (inactive),3.21 (inactive),2.05,1.55 (inactive),0.116,0.0302,0.107,-0.123
CCC[C@@H]1C[C@@]1(CCC)[C@@H](NS(=O)(=O)c1cccc2cccnc12)c1ccc(Cl)cc1,0.0685,0.788 (inactive),1.01 (inactive),0.478 (inactive),2.66,-1.01 (inactive),0.0763,-1.22,0.296,-0.136
